PubChem BioAssay AID1159580 (chemical genetic matrix, 2015)
Out of some 5,500 compounds screened, about 2,000 (36%) were called active. Another 18% or so got no clear call; they are omitted. Rule as the data show it: active = normalized growth mostly below about 0.91 (no sharp cut-off); inconclusive = no clear call, values can overlap the other calls; inactive = mostly above about 0.92. The list shows a part of the results.

Assay: chemical genetic growth profiling, strain panel (AID 1159580);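 also: tested at 20 µM; growth read once vehicle control cultures reached saturation at 30 °C; 1 = growth at the plate median or of vehicle wells; lower values mean less growth of the strain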
Settings: growth OD

Measured: normalized growth

CCOC(=O)CC(SP(=S)(OC)OC)C(=O)OCC (stereo unspecified)
inactive: S. cerevisiae deletion strains, locus YAL013W, strain DEP1, stronger effect = lower value 1.02 | S. cerevisiae deletion strains, locus YBR021W, strain FUR4, stronger effect = lower value 1.01 | S. cerevisiae deletion strains, locus YBR229C, strain ROT2, stronger effect = lower value 1.01 | S. cerevisiae deletion strains, locus YCL029C, strain bik1, stronger effect = lower value 1.01 | S. cerevisiae deletion strains, locus YDL035C, strain GPR1, stronger effect = lower value 1.02 | S. cerevisiae deletion strains, locus YDL074C, strain BRE1, stronger effect = lower value 0.996 | S. cerevisiae deletion strains, locus YDL101C, strain DUN1, stronger effect = lower value 1 | S. cerevisiae deletion strains, locus YDL134C, strain PPH21, stronger effect = lower value 1.01 | S. cerevisiae deletion strains, locus YDL185W, strain tfp1, stronger effect = lower value 1.02 | S. cerevisiae deletion strains, locus YDL192W, strain arf1, stronger effect = lower value 1 | S. cerevisiae deletion strains, locus YDR101C, strain arx1, stronger effect = lower value 0.998 | S. cerevisiae deletion strains, locus YDR150W, strain NUM1, stronger effect = lower value 0.996 | S. cerevisiae deletion strains, locus YDR162C, strain NBP2, stronger effect = lower value 1.01 | S. cerevisiae deletion strains, locus YDR318W, strain mcm21, stronger effect = lower value 1.02 | S. cerevisiae deletion strains, locus YDR388W, stronger effect = lower value 1.01 | S. cerevisiae deletion strains, locus YDR502C, strain sam2, stronger effect = lower value 0.998 | S. cerevisiae deletion strains, locus YEL061C, strain CIN8, stronger effect = lower value 1.01 | S. cerevisiae deletion strains, locus YER110C, stronger effect = lower value 1.01 | S. cerevisiae deletion strains, locus YER155C, strain BEM2, stronger effect = lower value 1.02 | S. cerevisiae deletion strains, locus YER167W, strain BCK2, stronger effect = lower value 1.02 | S. cerevisiae deletion strains, locus YGL078C, strain dbp3, stronger effect = lower value 0.998 | S. cerevisiae deletion strains, locus YGL086W, strain mad1, stronger effect = lower value 1 | S. cerevisiae deletion strains, locus YGL248W, strain PDE1, stronger effect = lower value 1.01 | S. cerevisiae deletion strains, locus YGR078C, strain PAC10, stronger effect = lower value 1.01 | S. cerevisiae deletion strains, locus YGR135W, strain pre9, stronger effect = lower value 0.994 | S. cerevisiae deletion strains, locus YGR229C, strain SMI1, stronger effect = lower value 1.02 | S. cerevisiae deletion strains, locus YGR252W, strain gcn5, stronger effect = lower value 1 | S. cerevisiae deletion strains, locus YHR030C, strain SLT2, stronger effect = lower value 1.02 | S. cerevisiae deletion strains, locus YHR079C, strain IRE1 (second series), stronger effect = lower value 1.01 | S. cerevisiae deletion strains, locus YHR094C, strain hxt1, stronger effect = lower value 1.01 | S. cerevisiae deletion strains, locus YHR129C, strain ARP1, stronger effect = lower value 1.02 | S. cerevisiae deletion strains, locus YHR200W, strain rpn10, stronger effect = lower value 1.01 | S. cerevisiae deletion strains, locus YIL066C, strain RNR3, stronger effect = lower value 1.04 | S. cerevisiae deletion strains, locus YIL073C, strain SPO22, stronger effect = lower value 1.09 | S. cerevisiae deletion strains, locus YIL125W, strain kgd1, stronger effect = lower value 0.998 | S. cerevisiae deletion strains, locus YIR030C, strain dcg1, stronger effect = lower value 1 | S. cerevisiae deletion strains, locus YJL095W, strain BCK1, stronger effect = lower value 1.02 | S. cerevisiae deletion strains, locus YJL134W, strain LCB3, stronger effect = lower value 1.01 | S. cerevisiae deletion strains, locus YJL168C, strain set2, stronger effect = lower value 1.01 | S. cerevisiae deletion strains, locus YJL187C, strain SWE1 (second series), stronger effect = lower value 1.01 | S. cerevisiae deletion strains, locus YJR043C, strain POL32, stronger effect = lower value 1.01 | S. cerevisiae deletion strains, locus YJR075W, strain HOC1, stronger effect = lower value 1.01 | S. cerevisiae deletion strains, locus YKL009W, strain mrt4, stronger effect = lower value 1.01 | S. cerevisiae deletion strains, locus YKL068W, stronger effect = lower value 1.01 | S. cerevisiae deletion strains, locus YKL085W, strain MDH1 (second series), stronger effect = lower value 1.01 | S. cerevisiae deletion strains, locus YKL085W, strain MDH1, stronger effect = lower value 1.01 | S. cerevisiae deletion strains, locus YKL190W, strain CNB1, stronger effect = lower value 1.01 | S. cerevisiae deletion strains, locus YKR001C, strain vps1, stronger effect = lower value 1.02 | S. cerevisiae deletion strains, locus YLR039C, strain RIC1, stronger effect = lower value 1.06 | S. cerevisiae deletion strains, locus YLR058C, strain SHM2, stronger effect = lower value 1.02 | S. cerevisiae deletion strains, locus YLR102C, strain apc9, stronger effect = lower value 1.01 | S. cerevisiae deletion strains, locus YLR262C, strain YPT6, stronger effect = lower value 1.04 | S. cerevisiae deletion strains, locus YLR268W, strain sec22, stronger effect = lower value 0.997 | S. cerevisiae deletion strains, locus YLR330W, strain CHS5, stronger effect = lower value 1.01 | S. cerevisiae deletion strains, locus YLR342W, strain FKS1 (second series), stronger effect = lower value 1.07 | S. cerevisiae deletion strains, locus YLR371W, strain rom2, stronger effect = lower value 1.01 | S. cerevisiae deletion strains, locus YLR418C, strain cdc73, stronger effect = lower value 0.988 | S. cerevisiae deletion strains, locus YML016C, strain PPZ1, stronger effect = lower value 1.01 | S. cerevisiae deletion strains, locus YML032C, strain rad52, stronger effect = lower value 1 | S. cerevisiae deletion strains, locus YML124C, strain tub3, stronger effect = lower value 1.01 | S. cerevisiae deletion strains, locus YMR078C, strain ctf18, stronger effect = lower value 1.02 | S. cerevisiae deletion strains, locus YMR223W, strain ubp8, stronger effect = lower value 1.01 | S. cerevisiae deletion strains, locus YMR263W, strain SAP30, stronger effect = lower value 1.01 | S. cerevisiae deletion strains, locus YMR307W, strain GAS1, stronger effect = lower value 1.05 | S. cerevisiae deletion strains, locus YNL067W, strain RPL9B, stronger effect = lower value 0.998 | S. cerevisiae deletion strains, locus YNL128W, strain TEP1, stronger effect = lower value 1 | S. cerevisiae deletion strains, locus YNL153C, strain GIM3, stronger effect = lower value 1.01 | S. cerevisiae deletion strains, locus YNL233W, strain BNI4, stronger effect = lower value 1 | S. cerevisiae deletion strains, locus YNL250W, strain rad50, stronger effect = lower value 1.01 | S. cerevisiae deletion strains, locus YNL271C, strain bni1, stronger effect = lower value 1.02 | S. cerevisiae deletion strains, locus YNL298W, strain CLA4, stronger effect = lower value 1.02 | S. cerevisiae deletion strains, locus YNL307C, strain MCK1, stronger effect = lower value 1.02 | S. cerevisiae deletion strains, locus YNL322C, strain KRE1, stronger effect = lower value 1.01 | S. cerevisiae deletion strains, locus YNR052C, strain pop2, stronger effect = lower value 1 | S. cerevisiae deletion strains, locus YOL006C, strain TOP1, stronger effect = lower value 1.02 | S. cerevisiae deletion strains, locus YOL012C, strain htz1 0.831 | S. cerevisiae deletion strains, locus YOL147C, strain pex11, stronger effect = lower value 1.01 | S. cerevisiae deletion strains, locus YOR061W, strain CKA2, stronger effect = lower value 1 | S. cerevisiae deletion strains, locus YOR069W, strain VPS5, stronger effect = lower value 1.01 | S. cerevisiae deletion strains, locus YOR136W, strain idh2, stronger effect = lower value 1 | S. cerevisiae deletion strains, locus YOR144C, strain elg1, stronger effect = lower value 1 | S. cerevisiae deletion strains, locus YOR184W, strain ser1, stronger effect = lower value 1.02 | S. cerevisiae deletion strains, locus YOR316C, strain cot1, stronger effect = lower value 1 | S. cerevisiae deletion strains, locus YPL055C, strain LGE1, stronger effect = lower value 1 | S. cerevisiae deletion strains, locus YPL241C, strain CIN2, stronger effect = lower value 1.01 | S. cerevisiae deletion strains, locus YPR119W, strain clb2, stronger effect = lower value 1 | S. cerevisiae deletion strains, locus YPR141C, strain kar3, stronger effect = lower value 1 | S. cerevisiae deletion strains, locus YPR163C, strain tif3, stronger effect = lower value 1.01 | S. cerevisiae deletion strains, locus YPR167C, strain met16, stronger effect = lower value 1.01 | S. cerevisiae deletion strains, strain wtn01, stronger effect = lower value 0.996 | S. cerevisiae strains, strain wild type, stronger effect = lower value 1.01
